# Reference: PubChem BioAssay AID463173 (ICCB-Longwood Screening Facility, Harvard Medical School, 2010)
# The whole screen tested about 52,000 compounds, of which about 4,300 (8.3%) were called active. For the sample, actives were picked, then their nearest neighbours and some compounds at random. Values without a mark were called inactive. Cut-off read from the data, not from the text of the source: active = survival mostly below about 52% (no sharp cut-off); inactive = mostly above about 56%.
# System: DeltatarO mutant
# Assay: S. aureus survival, RN4220 and DeltatarO strains – OD600, teichoic acid synthesis inhibitors, primary screen (AID 463173)
# Details: S. aureus RN4220 wild type/DeltatarO growth, OD600, 18 h, hits give low values, screened at 18.75 µg/mL (by protocol)
row,SMILES,survival
1,O=C(Nc1cccc(Cl)c1)C1CCCN(c2ncnc3c2nc2n3CCCCC2)C1 (stereo not given),17% (active)
2,COc1cc(NC(=O)Cn2c(=O)n(Cc3ccccc3)c(=O)c3oc4ccccc4c32)cc(OC)c1,85%
3,CCOc1ccc(CCNC(=O)Cn2ccc3cc(S(=O)(=O)N4CCCCCC4)ccc32)cc1,126%
4,Cc1cc(Nc2ccccc2C)nc(-n2nc(C)cc2C)n1,83%
5,Cc1ccc(CN(Cc2ccco2)c2cnc(S(C)(=O)=O)nc2C(=O)Nc2ccccc2Br)o1,44%
6,COc1ccc(-n2nc3ccc(NC(=O)c4c(OC)cccc4OC)cc3n2)cc1,135%
7,COc1ccc(-c2nsc(NC(=O)c3cccc(OC)c3)n2)cc1,85%
8,Cc1c(NC(=O)c2ccc(-c3ccc(F)cc3)o2)cccc1-c1nc2ncccc2o1,55%
9,CCC(=O)Nc1nnc(S(=O)(=O)N2CCc3ccccc32)s1,76%
10,COc1cccc(N2CCN(C(=O)c3ccc4nc(N5CCC(C)CC5)sc4c3)CC2)c1,62%
11,Cc1cc(Cl)ccc1NC(=O)CSc1nc2c(c(=O)[nH]1)CCC2,80%
12,CCOc1ccc(N(CC)C(=O)c2cc3c(s2)-c2ccccc2OC3)cc1,76%
13,Cc1ccc(N2CCN(S(=O)(=O)c3ccc4[nH]c5c(c4c3)CCCCC5)CC2)c(C)c1,102%
14,COc1cccc(NC(=O)Cn2c(=O)n(-c3ccc(C)cc3)c(=O)c3ccc(C(=O)NCc4ccco4)cc32)c1,80%
15,CC(C)CC(=O)Nc1nnc(S(=O)(=O)N2c3ccccc3CC2C)s1 (stereo not given),75%
16,COC(=O)c1ccc(CSc2nc3c(c(=O)[nH]2)CCC3)cc1,85%
17,CC(C)CCN(Cc1ccco1)C(=O)c1cc2c(Cl)nc3ccccc3c2s1,68%
18,O=C(CNCc1ccco1)Nc1cccc(OC(F)(F)F)c1,99%
19,COc1cccc(N2CCN(C(=O)C(CCSC)NS(=O)(=O)c3ccc4c(c3)oc(=O)n4C)CC2)c1 (stereo not given),106%
20,O=C(NC1CC1)c1ccc(Cn2c(SCc3ccc(F)cc3)nc3cccnc32)cc1,78%
21,Cc1ccc(-c2cc3c(N4CCN(c5cc(C)ccc5C)CC4)nccn3n2)cc1,68%
22,CCN(CC)c1cc(NC2CCCCC2)c2c3c(onc13)-c1ccccc1C2=O,1% (active)
23,COc1ccccc1C(=O)NCC(=O)O,76%
24,Cc1ccc(NC(=O)CSc2nnc(C)s2)c(C)c1,67%
25,CCCCc1nc2ccccc2n2c(-c3ccc(OC)cc3)c3c(=O)n(C)c(=O)n(C)c3c12,49%
26,CCN(C(=O)c1ccc2c(c1)N(Cc1cccc(Cl)c1)C(=O)c1ccccc1S2=O)c1ccccc1 (stereo not given),32% (active)
27,COc1ccc(-c2nsc(NC(=O)COc3ccc(C)c(C)c3)n2)cc1,65%
28,Cc1cccc(N2CCN(C(=O)CCNS(=O)(=O)c3ccc4c(c3)CCN4C(=O)C3CC3)CC2)c1C,73%

row,SMILES,survival
1,CCCC(O)c1nc2ccccc2n1Cc1ccccc1OC (stereo not given),105%
2,CCOC(=O)c1ccc(NC(=O)c2c(NCc3cccs3)sc3c2CCCCC3)cc1,104%
3,CCN(CC)c1cc(C)c2cc(NC(=O)c3cccc(OC)c3)ccc2n1,40%
4,Cc1cc2cc(CCNS(=O)(=O)c3ccc(Br)cc3)c(=O)[nH]c2cc1C,48%
5,Cc1c(C(=O)N(C)C)sc2c1c(=O)n(-c1ccc(F)cc1)c(=O)n2Cc1ccccc1C#N,76%
6,CCOc1ccccc1NC(=O)CSc1nnc(CC)c(CC)n1,73%
7,Oc1ccc(N=Cc2ccccc2O)cc1,109%
8,COc1cccc(-c2noc(-c3cc(C(C)C)[nH]n3)n2)c1OC,73%
9,CCN1C(C(=O)c2ccccc2)=C(OC(=O)COc2ccc(OC)cc2)c2ccccc2S1(=O)=O,60%
10,CCC(=O)NC1CCC(c2ccccc2)CC1 (stereo not given),97%
11,CCOC(=O)N1CCN(C(=O)c2cnn3c(C(F)(F)F)cc(-c4cccc(OC)c4)nc23)CC1,68%
12,C1=C(c2cccs2)OC(c2cccs2)=CC1c1cccs1,52%
13,COc1ccc(-c2cc(C(F)(F)F)nc(SCC(=O)NCc3ccc(Cl)cc3)n2)cc1,62%
14,O=C(Nc1ccc(Cl)cc1)c1cc2c(Cl)nc3ccccc3c2s1,94%
15,CCOC(=O)c1ccc2c(c1)N(C(CC)C(=O)Nc1ccccc1OC)C(=O)c1ccccc1S2 (stereo not given),101%
16,CC(=O)N1CCc2cc(Br)cc(S(=O)(=O)CCC(=O)Nc3ccc(C)cc3Cl)c21,47% (active)
17,COc1ccc2c(c1)N(C)/C(=C1/SC(=O)N(c3ccccc3)C1=O)S2,94%
18,CC1(C)C(=O)N(CC(=O)Nc2ccc(Br)cc2F)c2ccccc21,89%
19,O=C(CSCc1ccccc1Cl)N/N=C/c1ccco1,101%
20,COc1ccc(OC)c(NC(=O)N2c3ccccc3Sc3ccccc32)c1,5% (active)
21,Cc1ccc(S(=O)(=O)c2nc(-c3cccs3)oc2N2CCC(C)CC2)cc1,8% (active)
22,CCC(=O)N1CCc2cc(Br)cc(S(=O)(=O)CCC(=O)N3CCN(c4cccc(C)c4)C(C)C3)c21 (stereo not given),65%
23,COc1ccc(Cl)cc1N/C=C(/C#N)c1nc2ccccc2n1C,82%
24,CCc1ccc(CNC(=O)CSc2cc(=O)n(C)c3ccc(Cl)cc23)cc1,31% (active)
25,O=C(Nc1ccc(-c2nc3ccccc3s2)c(O)c1)c1ccc(Br)cc1,87%
26,COc1ccccc1-c1cc(C(=O)Nc2cc(OC)c(OC)c(OC)c2)no1,25% (active)
27,COc1ccc(C(=O)NCCc2sc(-c3cccc(F)c3)nc2C)cc1,67%
